From the supplement of paper PMC13380429

Columns and labels:
[1] = test system: Vero E6 infected with SARS-CoV-2; experiment: morphology score (similarity to uninfected cells); higher = more like uninfected cells; conditions: 24 h
[2] = test system: Vero E6 infected with SARS-CoV-2; experiment: SARS-CoV-2 infection rate relative to infected DMSO; higher = more infection, active = 60 or less; conditions: 24 h

| SMILES | morphology score [1] | SARS-CoV-2 infection rate [2] |
| --- | --- | --- |
| COC(=O)Nc1nc2cc([S+]([O-])c3ccccc3)ccc2[nH]1 (centres undefined) [oxfendazole] (10 µM) | 0.15 | 101% (inactive) |
| CC1COc2c(N3CCN(C)CC3)c(F)cc3c(=O)c(C(=O)O)cn1c23 (centres undefined) [ofloxacin] (10 µM) | 0.0901 | 104% (inactive) |
| COC(=O)C[C@](O)(CCCC(C)(C)O)C(=O)O[C@@H]1C(OC)=C[C@]23CCCN2CCc2cc4c(cc2[C@H]13)OCO4 [homoharringtonine] (10 µM) | 0.837 | 23% (active) |
| COc1ccccc1OC(=O)c1ccccc1OC(C)=O [guacetisal] (10 µM) | 0.0562 | 101% (inactive) |
| NCCCNCCSP(=O)(O)O [amifostine] (10 µM) | 0.164 | 100% (inactive) |
| Cc1cc(C)c2nc(-c3ccccn3)cc(C(=O)Nc3ccc(S(=O)(=O)Nc4onc(C)c4C)cc3)c2c1 (10 µM) | -0.319 | 97% (inactive) |
| O=C(O)CCc1ccc(NCc2cccc(Oc3ccccc3)c2)cc1 (10 µM) | -0.132 | 116% (inactive) |
| CN(C)CCCN1c2ccccc2Sc2ccccc21 [promazine] (10 µM) | 0.41 | 91.5% (inactive) |
| NCCCCCc1c[nH]cn1 [impentamine] (10 µM) | 0.128 | 92.5% (inactive) |
| CCC[C@@]1(CCc2ccccc2)CC(O)=C([C@H](CC)c2cccc(NS(=O)(=O)c3ccc(C(F)(F)F)cn3)c2)C(=O)O1 [tipranavir] (10 µM) | 0.183 | 94.5% (inactive) |
| COc1ccc2[nH]cc(C3=CCNCC3)c2c1 (10 µM) | 0.191 | 104% (inactive) |
| CCCN(CCC)S(=O)(=O)c1ccc(C(=O)O)cc1 [probenecid] (10 µM) | -0.0854 | 106% (inactive) |
| CC(C)NCC(O)c1cc(O)cc(O)c1 (centres undefined) [metaproterenol] (10 µM) | 0.132 | 104% (inactive) |
| N#Cc1cn([C@@H]2O[C@H](CO)[C@@H](O)[C@H]2O)c2ncnc(N)c12 [toyocamycin] (0.833333 µM) | -0.0555 | 104% (inactive) |
| COc1cc2ncnc(Nc3cccc(Br)c3)c2cc1OC (10 µM) | -0.238 | 104% (inactive) |
| Cc1cnc(C(=O)N[C@H]2CCCCC/C=C\[C@@H]3C[C@@]3(C(=O)NS(=O)(=O)C3CC3)NC(=O)[C@@H]3C[C@@H](Oc4nc5ccccc5c5ccccc45)CN3C2=O)cn1 [paritaprevir] (10 µM) | 0.303 | 98% (inactive) |
| CC[C@@H](CO)NC(=O)[C@@H]1C=C2c3cccc4c3c(cn4C)C[C@H]2N(C)C1 [methysergide] (10 µM) | 0.0741 | 110% (inactive) |
| c1ccc2c(CCNc3ccc(Nc4ccncc4)cc3)c[nH]c2c1 [serdemetan] (10 µM) | 0.933 | 37.5% (active) |
| CO/N=C(\C(=O)N[C@@H]1C(=O)N2C(C(=O)O)=C(CSc3nc(C)c(CC(=O)O)s3)CS[C@H]12)c1csc(N)n1 [cefodizime] (10 µM) | 0.129 | 101% (inactive) |
| CS(=O)(=O)c1ccc(-c2cc(Br)sc2-c2ccc(F)cc2)cc1 (10 µM) | 0.0351 | 104% (inactive) |
| Cc1cc([N+](=O)[O-])ccc1NS(=O)(=O)c1cc(Cl)ccc1Cl (0.833333 µM) | 0.153 | 101% (inactive) |

| SMILES | morphology score [1] | SARS-CoV-2 infection rate [2] |
| --- | --- | --- |
| OCCN1CCN(CCCN2c3ccccc3C=Cc3ccccc32)CC1 [opipramol] (10 µM) | 0.237 | 102% (inactive) |
| CCCCOCCOc1nc(-c2ccc(C(=O)O)c(F)c2)sc1C (10 µM) | -0.127 | 108% (inactive) |
| c1ccc(CN(CC2=NCCN2)c2ccccc2)cc1 [antazoline] (10 µM) | -0.22 | 112% (inactive) |
| COc1cccc(OCCCN)c1-c1cc(Nc2cnc(C#N)cn2)n[nH]1 (10 µM) | -0.0952 | 103% (inactive) |
| C=C1C(=O)O[C@@H]2[C@H]3O[C@]3(C)CC/C=C(\C)CC[C@@H]12 [parthenolide-(alternate-stereo)] (0.833333 µM) | 0.111 | 106% (inactive) |
| C[C@@H]1CCO[C@H]2Cn3cc(C(=O)NCc4ccc(F)cc4F)c(=O)c(O)c3C(=O)N12 [dolutegravir] (10 µM) | 0.0816 | 112% (inactive) |
| Oc1ccc([C@H]2COc3cc(O)ccc3C2)cc1 [equol] (10 µM) | -0.116 | 114% (inactive) |
| N[C@@H](CS)C(=O)O [L-cysteine] (10 µM) | 0.0349 | 94% (inactive) |
| O=C(/C=C\n1cnc(-c2cc(C(F)(F)F)cc(C(F)(F)F)c2)n1)N1CC(F)(F)C1 (10 µM) | -0.303 | 116% (inactive) |
| O=C(/C=C/c1ccc(O)cc1)c1ccc(O)cc1O [isoliquiritigenin] (10 µM) | 0.403 | 103% (inactive) |
| C#C[C@]1(O)CC[C@H]2[C@@H]3CCC4=CC(=O)CC[C@]4(C)[C@H]3CC[C@@]21C [ethisterone] (10 µM) | -0.0671 | 107% (inactive) |
| O=S(=O)(/N=C/c1c(O)ccc2ccccc12)c1cccs1 (10 µM) | 0.103 | 98.5% (inactive) |
| COC(=O)C1=C(C)NC(C)=C(C(=O)O[C@H]2CCN(Cc3ccccc3)C2)[C@H]1c1cccc([N+](=O)[O-])c1 [barnidipine] (10 µM) | -0.0592 | 112% (inactive) |
| O=c1c(-c2ccc(O)cc2)coc2cc(O)ccc12 [daidzein] (10 µM) | 0.126 | 95% (inactive) |
| CCN(CC)C(=O)N[C@H]1C=C2c3cccc4[nH]cc(c34)C[C@H]2N(C)C1 [lisuride] (10 µM) | -0.111 | 110% (inactive) |
| C[C@@]12C[C@@]3(O)O[C@@H](O1)[C@]1(COC(=O)c4ccccc4)[C@H]3C[C@@]12O[C@@H]1O[C@H](CO)[C@@H](O)[C@H](O)[C@H]1O [paeoniflorin] (10 µM) | 0.192 | 92.5% (inactive) |
| CC[C@H](C)n1cc(C)c2c(C(=O)NCc3c(C)cc(C)[nH]c3=O)cc(-c3ccc(N4CCNCC4)nc3)cc21 (10 µM) | -0.212 | 109% (inactive) |
| O=C(c1ccccn1)c1cnn2c(-c3ccncc3)ccnc12 [ocinaplon] (10 µM) | -0.0527 | 117% (inactive) |
| CC(C)(C)S(=O)(=O)N[C@H]1CC[C@H](C(=O)Nc2ccc(C(F)(F)F)cn2)CC1 [velneperit] (10 µM) | -0.0103 | 115% (inactive) |
| C=CCSCC1Nc2cc(Cl)c(S(N)(=O)=O)cc2S(=O)(=O)N1 (centres undefined) [althiazide] (10 µM) | -0.00232 | 98% (inactive) |
| O.O=[Si]=O.O=[Si]=O.O=[Si]=O.O=[Si]=O.[O]=[Mg].[O]=[Mg].[O]=[Mg] (10 µM) | 0.0643 | 104% (inactive) |

| SMILES | morphology score [1] | SARS-CoV-2 infection rate [2] |
| --- | --- | --- |
| CCCCCCN(CCCCCC)C(=O)Cc1c(-c2ccc(Cl)cc2)[nH]c2ccc(Cl)cc12 (10 µM) | -0.00824 | 103% (inactive) |
| CN(C)NC(=O)CCC(=O)O [daminozide] (10 µM) | 0.0765 | 95% (inactive) |
| c1ccc(CCCCN2CCC(c3ccccc3)CC2)cc1 (10 µM) | 0.286 | 73.5% (inactive) |
| O=C(O)Cc1cccnc1C(=O)O [homoquinolinic-acid] (10 µM) | 0.0575 | 102% (inactive) |
| C[N+](C)(C)CCOP(=O)(O)OC[C@H](O)CO [choline-alfoscerate] (10 µM) | 0.0475 | 114% (inactive) |
| C=CC(=O)Nc1cccc(Nc2nc(Nc3ccc(OCCOC)cc3)ncc2F)c1 (0.833333 µM) | -0.0246 | 116% (inactive) |
| Cn1cnc2c1c(=O)[nH]c(=O)n2C [theobromine] (10 µM) | 0.00515 | 108% (inactive) |
| C=C1CCN([C@H](C)[C@](O)(Cn2cncn2)c2ccc(F)cc2F)CC1 [efinaconazole] (10 µM) | 0.162 | 92% (inactive) |
| N#CCC(=O)NN [cyacetacide] (10 µM) | 0.167 | 102% (inactive) |
| C#C[C@]1(O)CC[C@H]2[C@@H]3CCC4=Cc5oncc5C[C@]4(C)[C@H]3CC[C@@]21C [danazol] (10 µM) | 0.377 | 72% (inactive) |
| C[C@]12CC/C(=N\OCCN)C[C@@H]1C(=O)C[C@@H]1[C@@H]2CC[C@]2(C)C(=O)CC[C@@H]12 [istaroxime] (0.833333 µM) | 0.151 | 102% (inactive) |
| NCCCCCC(O)(P(=O)(O)O)P(=O)(O)O [neridronic-acid] (10 µM) | 0.208 | 91% (inactive) |
| CN1CC(=O)N=C1NC(=O)Nc1cccc(Cl)c1 [fenobam] (10 µM) | -0.115 | 107% (inactive) |
| Clc1ccc(CSC(Cn2ccnc2)c2ccc(Cl)cc2Cl)cc1 (centres undefined) [sulconazole] (10 µM) | -0.0348 | 110% (inactive) |
| C[C@@H]1O[C@@H](OC[C@H]2O[C@@H](Oc3c(-c4ccc(O)c(O)c4)oc4cc(O)cc(O)c4c3=O)[C@H](O)[C@@H](O)[C@@H]2O)[C@H](O)[C@H](O)[C@H]1O [rutin] (10 µM) | -0.197 | 112% (inactive) |
| CN1CCC(=C2c3ccccc3CCn3c(C=O)cnc32)CC1 [alcaftadine] (10 µM) | 0.0541 | 93.5% (inactive) |
| O=C(NNc1nc2cc(F)ccc2n2cccc12)c1cnccn1 (10 µM) | 0.0623 | 105% (inactive) |
| CCOC(=O)[C@H]1O[C@@H]1C(=O)N[C@@H](CC(C)C)C(=O)NCCC(C)C [aloxistatin] (10 µM) | 0.331 | 90% (inactive) |
| Cc1nc(C)c(C)nc1C [chuanxiongzine] (10 µM) | -0.146 | 118% (inactive) |
| O=C(COP(=O)(O)O)[C@@H](O)[C@H](O)[C@H](O)COP(=O)(O)O [fosfructose] (10 µM) | -0.202 | 120% (inactive) |
